Source: PubChem (National Center for Advancing Translational Sciences (NCATS))
Hits are enriched below; roughly 10% of the tested compounds scored in any of these assays.
Mm-Cpn inhibitor: Inhibitors of TCP-1 ring complex (TRiC) of Methanococcus maripaludis (MmCpn): qHTS. purified Mm-Cpn ATPase, ADP Transcreener TR-FRET. Potency, µM (top dose mostly 76.9 µM), for inactives: at the highest dose activity, negative = inhibition, most hits filed as inhibitors. 330,000 compounds, 0.031% hits; also: potency is read from the fitted curve at half-maximal effect; nearly all actives have a fitted effect of over 80% in size
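Inhibition of chaperonin ATP hydrolysis is measured as reduced ADP production, detected by competitive TR-FRET in which signal falls with ADP. Final enzyme 25 nM and ATP 10 uM, reacted 30 min at 37°C.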
CCT chaperon mod: High-Throughput Screening for Modulators of Cytosolic Chaperonin Activity | purified chaperonin ATPase assay, HTRF ADP detection, 30 min | activity change, % (test concentration not listed), hits read low | 360,000 compounds, 0.3% hits | AID 651819, 2012; in the data active = activity change below about -30%
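Enzyme 40 or 20 nM (batch-dependent) in Tris pH 7.4/KCl/MgCl2/DTT; cpd 76 uM single point; ATP 10 uM; 30 min 37 °C; Transcreener ADP HTRF detection, 30 min RT; ratio 665/615.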
Sfp PPTase inh: qHTS Assay for Inhibitors of Bacillus subtilis Sfp phosphopantetheinyl transferase (PPTase); 4'-phosphopantetheinyl transferase ffp (Bacillus subtilis), Q9F4F7; Potency, µM, for the others: largest response in the series, negative = inhibition, usual class: inhibitors; 310,000 compounds, 3.5% hits; Biochemical Sfp PPTase activity, qHTS;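 also: the enzyme is Sfp with the accession as filed and its product quenches rhodamine fluorescence; potency is read from the fitted curve at half-maximal effect; 0% = enzyme reaction without inhibitor and -100% = no enzyme wells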
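Reaction rates are the 30-min fluorescence difference (ex 525, em 598 nm) in wells containing 15 nM Sfp, 5 uM rhodamine-CoA and 12.5 uM BHQ-2-YbbR at pH 7.6 with 10 mM MgCl2.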
G9a block: qHTS Assay for Inhibitors of Histone Lysine Methyltransferase G9a | G9a H3K9 monomethylation, AlphaScreen, 2 h | Histone-lysine N-methyltransferase EHMT2 (Homo sapiens), Q96KQ7 | AID 504332, 2011 | 350,000 compounds, 8.8% hits | Potency, µM (highest dose often 102 µM), without a hit: at the top dose activity, negative = inhibition, actives largely listed as inhibitors; also: potency is read from the fitted curve at half-maximal effect; nearly all actives have a fitted effect of over 75% in size
Target sequence (Q96KQ7 913-1193 limits assumed): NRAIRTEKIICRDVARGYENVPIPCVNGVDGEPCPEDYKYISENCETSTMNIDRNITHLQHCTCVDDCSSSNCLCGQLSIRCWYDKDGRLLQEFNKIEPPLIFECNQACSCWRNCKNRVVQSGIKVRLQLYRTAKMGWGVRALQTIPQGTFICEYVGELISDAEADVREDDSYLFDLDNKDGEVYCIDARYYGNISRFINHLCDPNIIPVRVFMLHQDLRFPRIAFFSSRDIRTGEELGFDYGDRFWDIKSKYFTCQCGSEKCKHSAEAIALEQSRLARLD
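Compounds were preincubated with 20 nM G9a for 15 min, after which biotinylated H3K9 peptide (500 nM) and SAM (20 uM) started a 2 h room-temperature reaction. Monomethylated product was quantified by antibody-based AlphaScreen chemiluminescence.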
PLK1 PBD block: qHTS for Inhibitors of PLK1-PDB (polo-like kinase 1 - polo-box domain): Primary Screen; Serine/threonine-protein kinase PLK1 (Homo sapiens), P53350; Plk1 PBD binding of FITC phosphopeptide, fluorescence polarization; Potency, µM, for inactives: max response, negative = inhibition, hits mostly inhibitors; 360,000 compounds, 2.8% hits; also: potency is read from the fitted curve at half-maximal effect; series mostly up to about 57 µM; nearly all actives have a fitted effect of over 65% in size
VDR inh: Inhibitors of the vitamin D receptor (VDR): qHTS; Vitamin D3 receptor (Homo sapiens), P11473; VDR-SRC2-3 peptide fluorescence polarization, 2 h; Potency, µM, without a hit: max response, negative = inhibition, usual class: inhibitors; 400,000 compounds, 0.93% hits; AID 504847, 2011; also: potency is read from the fitted curve at half-maximal effect
Target sequence (P11473 whole entry, looked up): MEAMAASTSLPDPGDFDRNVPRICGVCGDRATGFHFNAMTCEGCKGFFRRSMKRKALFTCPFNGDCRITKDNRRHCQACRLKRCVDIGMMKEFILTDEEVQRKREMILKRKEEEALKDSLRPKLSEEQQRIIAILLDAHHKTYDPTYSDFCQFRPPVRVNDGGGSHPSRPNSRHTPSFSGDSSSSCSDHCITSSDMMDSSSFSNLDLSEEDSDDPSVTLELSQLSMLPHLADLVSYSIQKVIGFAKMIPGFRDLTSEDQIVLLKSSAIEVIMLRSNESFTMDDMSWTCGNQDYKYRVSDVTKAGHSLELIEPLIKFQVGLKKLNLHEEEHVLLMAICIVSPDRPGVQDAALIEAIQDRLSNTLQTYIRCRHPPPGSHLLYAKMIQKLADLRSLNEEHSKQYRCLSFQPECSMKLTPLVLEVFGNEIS
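Compounds are added to VDR with labelled SRC2-3 coactivator peptide and held 2 h at room temperature. Inhibition of the VDR–peptide interaction is then read as a change in fluorescence polarization.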
* hit, by the source's call; ? = inconclusive; / = no result shown; [ ] = remark or other dose. Unless noted, calls follow the shape of the dose curve; as a rule, active = well fitted curve in the direction sought with a large enough effect; inconclusive = small, poorly fitted or top-dose-only effect, or another doubt; inactive = no such curve, though single readings can be large; an effect the other way counts as inactive or inconclusive. Unless noted, % is scaled to controls: 0 for no effect and ±100 for the full control effect.

SMILES	Mm-Cpn inhibitor	CCT chaperon mod	Sfp PPTase inh	G9a block	PLK1 PBD block	VDR inh
Cc1cccc(Nc2c3c(nc4nncn24)CCC3)c1C	/	/	/	0%[59 µM]	/	9%
COCCNC(=O)CSc1nnc(NC(=O)C2CC(=O)N(c3ccccc3OC)C2)s1 (stereo unspecified)	2%	-1	50µM*	-4%[12.7 µM]	?	-14%
O=C(Nc1ccc2oc(-c3cccnc3)nc2c1)c1ccc2c(c1)OCCO2	-16%	2	-17%	14µM*	5%	-7%
S=C(NCCCN1CCOCC1)NCCCN1CCOCC1	0%	-1	7.1µM*	8.9µM*	5.3µM*	?
CCOC(=O)c1sc(N2C(=O)C(O)=C(C(=O)c3ccc(C)o3)C2c2cccc([N+](=O)[O-])c2)nc1C (stereo unspecified)	0%	1	?	45µM*	24µM*	?
COc1cccc(NC(=O)CSc2nc3c(oc4ccccc43)c(=O)n2Cc2ccco2)c1	/	/	/	-1%[59 µM]	/	-11%
Cc1ccccc1OCc1nc(C#N)c(N2CCCC2)o1	-7%	3	-17%	28µM*	5%	-7%
O=[N+]([O-])c1cc(C(F)(F)F)ccc1Sc1nccn1Cc1ccccc1	0%	-2	-8%	45µM*	-12%	?
CCN(CC)C(=O)Cn1c(=O)n(-c2ccc(C)c(C)c2)c(=O)c2c(C)c(C(=O)N(CC)CC)sc21	/	/	/	18%[59 µM]	/	-4%
CCN(CC)S(=O)(=O)c1cccc(NC(=O)CCNC(=O)NC23CC4CC(CC(C4)C2)C3)c1	1%	2	/	50µM*	-4%	-3%
CCCn1c(=O)[nH]c(=O)c2c1nc(-c1ccc(C#N)cc1)n2CCOC	-6%	-8	-1%	?	-9%	-4%
CN(c1nccc(=O)[nH]1)C1CCN(c2nc3ccccc3n2Cc2ccc(F)cc2)CC1	/	/	2%	-30%[12.7 µM]	/	-4%
O=S(=O)(c1ccccc1)N1N=C(c2ccc(O)cc2)CC1c1ccco1 (stereo unspecified)	-1%	1	?	/	-1%	-7%
c1csc(CNc2ccc3c(c2)OCCO3)c1	-1%	-1	-6%	3.5µM*	-27%	-20%
CCOC(=O)c1nc(NNC(=O)c2ccc([N+](=O)[O-])cc2)sc1C	-2%	-2	8%	45µM*	-15%	-3%
CC(C)N1C(=O)/C(=C\c2nc3ccccc3c(=O)n2-c2ccccc2)c2ccccc21	1%	1	-4%	?	-7%	71µM*
Cc1ccccc1NC(=S)N/N=C/C(C)c1ccccc1 (stereo unspecified)	-1%	1	-13%	22µM*	-20%	-8%
COc1cc(/C=C2\SC(=S)N(C(C(=O)O)c3ccccc3)C2=O)ccc1O (stereo unspecified)	-25%	-1	?	8.9µM*	8%	-18%
CC(C)Cn1c(=S)[nH]c2ccccc2c1=O	3%	-1	-22%	14%	-10%	-24%
CC(C)CN(C(=O)COC(=O)Cc1c[nH]c2ccccc12)C1CCS(=O)(=O)C1 (stereo unspecified)	1%	0	9%	-28%[59 µM]	27µM*	7%
COc1ccc(NC(=O)c2nc(SCc3ccccc3F)ncc2Cl)cc1	/	/	/	-15%[59 µM]	/	2%
CC1CCCCC1NCC(=O)Nc1ccccc1-c1ccccc1 (stereo unspecified)	0%	2	79µM*	6.3µM*	-17%	-5%
CCOc1cccc(C(=O)Nc2ccc(N(CC)CC)cc2)c1	-3%	2	0%	8.9µM*	0%	-6%
Cc1ccc(N2CC(C(=O)Nc3nnc(SCCC4OCCO4)s3)CC2=O)cc1C (stereo unspecified)	-5%	-1	-11%	-10%[12.7 µM]	-23%	-15%
CC[C@]12c3[nH]c4cc(-c5ccco5)ccc4c3CCN1C(=O)[C@@H](CC(=O)NC/C=C(\C)CCC=C(C)C)C[C@@H]2C(=O)N1CCN(C(=O)c2ccco2)CC1	-4%	-1	/	/	24µM*	-26%
SMILES	Mm-Cpn inhibitor	CCT chaperon mod	Sfp PPTase inh	G9a block	PLK1 PBD block	VDR inh
OCc1cnc(SCc2ccccc2F)n1Cc1ccc(F)cc1	/	/	/	12%[59 µM]	/	1%
FC(F)(F)c1ccc(Cl)c(-n2c(-c3cc(C4CC4)[nH]n3)n[nH]c2=S)c1	-1%	-6	-22%	8.9µM*	-26%	-25%
COCCCNC(=O)c1ccc2c(c1)NC(=O)C(C(C)C)N2 (stereo unspecified)	/	/	/	3%[59 µM]	/	-8%
CN(NC(=O)CN1C(=O)c2ccccc2C1=O)C1=NS(=O)(=O)c2ccccc21	2%	-4	6%	79µM*	-10%	-14%
COc1ccc(-n2c(=O)c3c(c4cc(OC)ccc4n3C)n(Cc3cccc(OC)c3)c2=O)cc1	/	/	/	2%[59 µM]	/	18%
CCc1sc(N)nc1-c1ccccc1	1%	-1	79µM*	?	-16%	-8%
O=C(N/N=C/c1cc([N+](=O)[O-])ccc1Cl)c1cc(-c2ccccc2)nc2ccccc12	0%	-1	-20%	10%[12.7 µM]	4%	10%
CSCC[C@H](NC(=O)[C@H](CC(C)C)NC(=O)CNC(=O)[C@@H]1CCCN1C(=O)[C@H](Cc1ccccc1)NC(=O)[C@H](Cc1ccccc1)NC(=O)[C@H](CC(=O)O)NC(=O)[C@H](Cc1cnc[nH]1)NC(=O)[C@H](CCSC)NC(=O)[C@@H](N)CC(=O)O)C(N)=O	/	/	6%	/	/	4%
COc1ccc(/C(C)=N/Nc2nc3ccccc3nc2C)cc1	0%	0	25µM*	35µM*	-21%	33%
CCOC(=O)N1CCN(C(=O)CCCCCn2c(=S)[nH]c3ccsc3c2=O)CC1	2%	-2	?	18µM*	-5%	-4%
Cc1ccc2cc(C(c3nnnn3C3CCCC3)N(Cc3ccccc3)Cc3ccco3)c(=O)[nH]c2c1 (stereo unspecified)	-6%	0	?	?	-2%	-10%
COCCCNC(=O)N1CCN(c2nnc(C)c3c(C)n(-c4ccc(Cl)cc4)nc23)CC1	/	/	/	6%[59 µM]	/	2%
CC(=Nc1ccccc1N)c1c(C)cc(=O)n(O)c1O	/	/	?	/	/	10%
CC1CCCC(O)(C(C(=O)O)c2ccccc2)C1 (stereo unspecified)	/	-1	/	/	-1%	3%
